# Values without a mark were called inactive. Some of the results follow. Active and inactive are the calls of the source.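 Rule for the calls, unless noted: active = inhibition above the hit cutoff set in the earlier primary screen (cut at about 27% in these data); inactive = the rest.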
# Columns and labels:
# [1] = target: Protein phosphatase methylesterase 1 (Homo sapiens) (UniProt Q9Y570); experiment: PME-1 inhibitor activity retest, confirmation, biochemical, fluorescence polarization, FP-Rh probe, triplicate (AID 2171); conditions: recombinant PME-1, FP-Rh probe fluorescence polarization; at 5.9 µM; hits give high values;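 note: 0% = enzyme with DMSO and 100% = wells lacking PME-1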
# Chain of Protein phosphatase methylesterase 1 (Homo sapiens) (Q9Y570 whole entry, looked up): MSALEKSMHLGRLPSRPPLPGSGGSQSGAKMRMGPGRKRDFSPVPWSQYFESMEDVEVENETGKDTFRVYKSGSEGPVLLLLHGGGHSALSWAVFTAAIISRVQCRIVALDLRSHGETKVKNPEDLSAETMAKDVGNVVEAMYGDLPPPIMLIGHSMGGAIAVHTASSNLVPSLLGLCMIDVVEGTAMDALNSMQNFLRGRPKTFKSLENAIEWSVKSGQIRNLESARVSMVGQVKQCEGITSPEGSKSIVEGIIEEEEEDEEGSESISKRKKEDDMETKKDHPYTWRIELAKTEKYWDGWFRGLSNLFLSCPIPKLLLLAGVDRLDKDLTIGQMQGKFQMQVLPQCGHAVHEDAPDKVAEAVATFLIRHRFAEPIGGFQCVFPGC
# [2] = StAR promoter reporter inhibitors, counter-screen for LRH-1 inverse agonist project, cell-based, luminescence, high throughput (AID 651611; in the data active = inhibition above about 28%); conditions: StAR promoter luciferase reporter counterscreen, at 3.6 µM, hits give high values
# [3] = target: Nuclear receptor subfamily 5 group A member 2 (Homo sapiens) (UniProt O00482); experiment: LRH-1 (NR5A2) inverse agonists, retest, confirmation, cell-based, luminescence (AID 651613; in the data active = inhibition above about 42%;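 note: HEK293T cells co-transfected with LRH-1 and StAR promoter luciferase reporter; 0% = vehicle wells and 100% = parental cells lacking receptor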); conditions: cell-based LRH-1 luciferase reporter, inverse agonism; at 3.6 µM; hits give high values
# Chain of Nuclear receptor subfamily 5 group A member 2 (Homo sapiens) (O00482 whole entry, looked up): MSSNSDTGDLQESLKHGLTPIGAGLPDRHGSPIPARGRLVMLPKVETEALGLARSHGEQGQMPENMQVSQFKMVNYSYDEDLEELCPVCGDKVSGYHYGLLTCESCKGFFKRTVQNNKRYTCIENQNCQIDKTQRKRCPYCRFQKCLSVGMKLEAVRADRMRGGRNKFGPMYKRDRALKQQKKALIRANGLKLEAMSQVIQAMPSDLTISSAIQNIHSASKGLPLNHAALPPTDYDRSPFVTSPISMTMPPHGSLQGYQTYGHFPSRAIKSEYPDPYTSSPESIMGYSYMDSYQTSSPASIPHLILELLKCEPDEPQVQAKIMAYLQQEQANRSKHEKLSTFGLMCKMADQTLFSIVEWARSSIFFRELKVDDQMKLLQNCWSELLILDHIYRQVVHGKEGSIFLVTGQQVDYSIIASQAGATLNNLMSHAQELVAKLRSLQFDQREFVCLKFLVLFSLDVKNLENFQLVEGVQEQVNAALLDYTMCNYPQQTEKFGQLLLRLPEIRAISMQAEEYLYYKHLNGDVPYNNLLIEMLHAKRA
# [4] = target: Steroidogenic factor 1 (Homo sapiens) (UniProt Q13285); experiment: SF1 (NR5A1) inverse agonists, counter-screen for LRH-1 inverse agonist project, cell-based, luminescence, high throughput (AID 651614; in the data active = inhibition above about 44%;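 note: cells cotransfected with StAR promoter reporter and SF1 expression vector; 0% = vehicle on cells with receptor and 100% = vehicle on cells lacking receptor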); conditions: cell-based SF1 luciferase reporter, at 3.6 µM, hits give high values
# Chain of Steroidogenic factor 1 (Homo sapiens) (Q13285 whole entry, looked up, the tested form may be a part): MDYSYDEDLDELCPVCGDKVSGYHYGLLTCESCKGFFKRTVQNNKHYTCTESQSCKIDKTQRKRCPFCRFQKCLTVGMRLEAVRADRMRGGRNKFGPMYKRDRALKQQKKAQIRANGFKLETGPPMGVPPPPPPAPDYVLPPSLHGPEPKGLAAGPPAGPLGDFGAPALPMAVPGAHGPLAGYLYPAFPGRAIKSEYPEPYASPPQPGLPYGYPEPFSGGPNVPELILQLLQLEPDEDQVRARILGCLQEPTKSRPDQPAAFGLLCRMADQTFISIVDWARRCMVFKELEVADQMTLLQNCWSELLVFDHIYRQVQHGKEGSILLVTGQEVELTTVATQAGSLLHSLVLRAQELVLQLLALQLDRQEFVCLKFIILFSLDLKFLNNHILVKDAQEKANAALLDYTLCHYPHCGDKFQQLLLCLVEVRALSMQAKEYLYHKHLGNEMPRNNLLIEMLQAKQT
# [5] = VP16 transactivation reporter inhibitors, counter-screen for LRH-1 inverse agonist project, cell-based, luminescence, high throughput (AID 651615; in the data active = inhibition above about 33%); conditions: Gal4-VP16 luciferase reporter cells, at 3.6 µM, hits give high values
# [6] = system: transactivating tegument protein VP16 (Human herpesvirus 1); experiment: VP16 transactivation reporter inhibitors, counter-screen for SRC2 inhibitor project, cell-based, luminescence, single concentration (AID 652007; in the data active = inhibition above about 36%); conditions: cell-based VP16 transactivation luciferase reporter, at 8.9 µM, hits give high values
# [7] = target: Nuclear receptor coactivator 2 (Homo sapiens) (UniProt Q15596); experiment: SRC2 coactivator transcriptional activity inhibitors, confirmation, cell-based, luminescence, HEK293, triplicate (AID 652008;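 active = mean inhibition above 46.5%, the solvent-only control mean plus 3 SD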;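 note: 0% = DMSO-treated cells and 100% = Gossypol at 36 µM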); conditions: HEK293 GAL4-SRC2 luciferase reporter, at 8.9 µM, hits give high values
# Chain of Nuclear receptor coactivator 2 (Homo sapiens) (Q15596 whole entry, looked up, the tested form may be a part): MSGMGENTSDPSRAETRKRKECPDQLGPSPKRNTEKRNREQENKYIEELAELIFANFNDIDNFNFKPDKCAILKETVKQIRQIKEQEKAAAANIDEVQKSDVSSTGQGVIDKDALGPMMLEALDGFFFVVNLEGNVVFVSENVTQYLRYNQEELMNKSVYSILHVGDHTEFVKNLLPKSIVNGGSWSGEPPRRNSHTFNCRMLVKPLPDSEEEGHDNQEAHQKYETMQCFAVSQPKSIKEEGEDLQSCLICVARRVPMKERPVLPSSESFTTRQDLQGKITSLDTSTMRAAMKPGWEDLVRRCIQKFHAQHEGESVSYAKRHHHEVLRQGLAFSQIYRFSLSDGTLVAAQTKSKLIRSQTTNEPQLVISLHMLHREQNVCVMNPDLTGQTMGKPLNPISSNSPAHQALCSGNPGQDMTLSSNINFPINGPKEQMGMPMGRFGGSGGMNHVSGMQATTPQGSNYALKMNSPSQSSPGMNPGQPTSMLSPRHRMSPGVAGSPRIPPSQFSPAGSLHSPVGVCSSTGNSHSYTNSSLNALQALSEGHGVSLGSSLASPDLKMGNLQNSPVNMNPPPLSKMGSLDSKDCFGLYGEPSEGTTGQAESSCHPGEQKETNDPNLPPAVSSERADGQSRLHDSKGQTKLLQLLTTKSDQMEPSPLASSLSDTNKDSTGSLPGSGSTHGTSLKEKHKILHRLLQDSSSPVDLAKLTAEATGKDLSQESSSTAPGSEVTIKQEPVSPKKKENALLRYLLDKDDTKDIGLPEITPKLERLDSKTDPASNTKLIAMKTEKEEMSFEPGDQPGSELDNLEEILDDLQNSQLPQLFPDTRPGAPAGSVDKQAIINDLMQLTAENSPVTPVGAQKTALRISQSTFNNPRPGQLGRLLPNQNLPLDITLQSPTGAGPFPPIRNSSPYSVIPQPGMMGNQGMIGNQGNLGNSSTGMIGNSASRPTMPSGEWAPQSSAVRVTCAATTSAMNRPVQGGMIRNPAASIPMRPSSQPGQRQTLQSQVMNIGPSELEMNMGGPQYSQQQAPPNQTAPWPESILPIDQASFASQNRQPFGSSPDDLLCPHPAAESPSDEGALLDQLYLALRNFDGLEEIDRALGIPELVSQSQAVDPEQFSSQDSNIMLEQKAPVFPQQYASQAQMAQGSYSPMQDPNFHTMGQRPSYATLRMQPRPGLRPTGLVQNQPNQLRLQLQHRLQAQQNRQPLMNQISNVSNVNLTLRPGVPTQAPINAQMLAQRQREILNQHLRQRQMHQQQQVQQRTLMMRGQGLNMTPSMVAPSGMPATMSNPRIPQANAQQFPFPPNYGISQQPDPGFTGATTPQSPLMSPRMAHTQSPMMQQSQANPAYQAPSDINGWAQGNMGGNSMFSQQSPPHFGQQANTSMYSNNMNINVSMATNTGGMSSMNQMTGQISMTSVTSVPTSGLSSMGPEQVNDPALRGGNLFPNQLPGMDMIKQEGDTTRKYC
# [8] = target: Glutathione S-transferase omega-1 (Homo sapiens) (UniProt P78417); experiment: GSTO1 inhibitor hit confirmation, counter-screen for RBBP9 inhibitor project, biochemical, fluorescence polarization, triplicate (AID 2176;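 active = inhibition above the primary screen's cutoff, its mean inhibition plus 3 SD, cut at about 35% in these data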;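 note: loss of polarization as inhibitors block binding of rhodamine sulfonate ester activity probe; 0% = GSTO1 with DMSO and 100% = wells lacking GSTO1 enzyme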); conditions: recombinant GSTO1, probe fluorescence polarization; at 5.96 µM; hits give high values
# Chain of Glutathione S-transferase omega-1 (Homo sapiens) (P78417 whole entry, looked up): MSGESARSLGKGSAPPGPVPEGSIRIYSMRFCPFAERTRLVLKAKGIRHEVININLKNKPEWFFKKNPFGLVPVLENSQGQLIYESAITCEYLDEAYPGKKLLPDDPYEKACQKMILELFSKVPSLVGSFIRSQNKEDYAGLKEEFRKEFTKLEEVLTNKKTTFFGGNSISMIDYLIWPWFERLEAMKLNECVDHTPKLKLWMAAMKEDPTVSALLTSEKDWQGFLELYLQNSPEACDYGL
# [9] = target: Nuclear receptor coactivator 3 (Homo sapiens) (UniProt Q9Y6Q9); experiment: SRC3 coactivator transcriptional activity inhibitors, confirmation, cell-based, luminescence, quadruplicate (AID 588792;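 active = mean inhibition over 43.08%, the solvent-only control mean plus 3 SD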;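 note: 0% = DMSO treated cells and 100% = gossypol at 36 µM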); conditions: HEK293 GAL4-SRC3 luciferase reporter, at 3.6 µM, hits give high values
# Chain of Nuclear receptor coactivator 3 (Homo sapiens) (Q9Y6Q9 whole entry, looked up, the tested form may be a part): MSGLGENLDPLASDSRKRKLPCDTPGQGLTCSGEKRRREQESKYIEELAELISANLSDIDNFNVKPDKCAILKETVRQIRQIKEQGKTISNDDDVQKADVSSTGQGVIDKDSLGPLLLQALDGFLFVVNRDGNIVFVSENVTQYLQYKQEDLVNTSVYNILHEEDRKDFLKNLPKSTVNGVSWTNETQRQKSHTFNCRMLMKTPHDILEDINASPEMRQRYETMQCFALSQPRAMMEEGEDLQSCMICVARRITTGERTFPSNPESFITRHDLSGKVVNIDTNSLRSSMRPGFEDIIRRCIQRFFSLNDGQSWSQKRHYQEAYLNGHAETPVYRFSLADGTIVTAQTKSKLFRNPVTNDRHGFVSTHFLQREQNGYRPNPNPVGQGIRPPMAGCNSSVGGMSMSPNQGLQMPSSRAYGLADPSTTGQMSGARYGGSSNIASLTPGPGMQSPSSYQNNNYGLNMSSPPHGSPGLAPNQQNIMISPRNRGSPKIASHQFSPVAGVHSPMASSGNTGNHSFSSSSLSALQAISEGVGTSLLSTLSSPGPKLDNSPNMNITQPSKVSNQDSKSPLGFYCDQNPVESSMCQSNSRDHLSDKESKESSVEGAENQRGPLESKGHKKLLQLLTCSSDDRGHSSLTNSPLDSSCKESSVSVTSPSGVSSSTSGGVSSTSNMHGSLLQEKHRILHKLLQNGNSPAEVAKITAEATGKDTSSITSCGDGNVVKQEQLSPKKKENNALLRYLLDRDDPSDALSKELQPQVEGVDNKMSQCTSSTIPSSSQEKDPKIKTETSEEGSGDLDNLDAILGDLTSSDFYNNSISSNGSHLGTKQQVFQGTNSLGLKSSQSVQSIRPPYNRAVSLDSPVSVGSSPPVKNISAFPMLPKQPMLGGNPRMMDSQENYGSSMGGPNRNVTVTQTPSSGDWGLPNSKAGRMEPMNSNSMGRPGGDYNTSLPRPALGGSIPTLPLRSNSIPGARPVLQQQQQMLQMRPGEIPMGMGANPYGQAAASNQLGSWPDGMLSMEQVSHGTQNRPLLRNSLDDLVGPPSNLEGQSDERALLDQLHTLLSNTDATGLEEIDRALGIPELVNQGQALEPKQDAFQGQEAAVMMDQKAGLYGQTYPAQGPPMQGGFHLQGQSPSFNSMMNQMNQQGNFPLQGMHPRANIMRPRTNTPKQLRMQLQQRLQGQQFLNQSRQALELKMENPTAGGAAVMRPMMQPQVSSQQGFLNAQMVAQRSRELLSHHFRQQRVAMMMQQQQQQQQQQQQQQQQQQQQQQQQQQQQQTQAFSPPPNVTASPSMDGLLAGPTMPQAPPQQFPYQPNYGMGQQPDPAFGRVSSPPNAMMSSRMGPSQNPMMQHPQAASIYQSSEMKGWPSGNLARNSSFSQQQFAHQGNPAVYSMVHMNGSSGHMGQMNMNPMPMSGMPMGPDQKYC
# [10] = system: transactivating tegument protein VP16 (Human herpesvirus 1), Gal4-VP16 luciferase reporter; experiment: VP16 transactivation inhibitors, counter-screen for SRC3 inhibitor project, cell-based, luminescence, high throughput (AID 588794; in the data active = inhibition above about 30%); conditions: mammalian cells, VP16-driven luciferase reporter luminescence; at 3.6 µM; hits give high values
# [11] = target: Nuclear receptor coactivator 1 (Homo sapiens) (UniProt Q15788); experiment: SRC1 coactivator transcriptional activity inhibitors, confirmation, cell-based, luminescence, quadruplicate (AID 588820;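 active = mean inhibition above 46.68%, the untreated control wells mean plus 3 SD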;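 note: 0% = DMSO wells and 100% = gossypol 36 µM treated wells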); conditions: HEK293 GAL4-SRC1 luciferase reporter, at 3.6 µM, hits give high values
# [12] = VP16 transactivation inhibitors, counter-screen for SRC1 inhibitor project, cell-based, luminescence, high throughput (AID 588824; in the data active = inhibition above about 25%); conditions: cell-based VP16 transactivation luciferase luminescence; at 3.6 µM; hits give high values
structure (smiles),measurement,setting,value
O=C1C(SCCO)=C(SCCO)C(=O)c2ccccc21,inhibition,[1],38.3% (active)
same,inhibition,[2],26.2%
same,inhibition,[3],76.3% (active)
same,inhibition,[4],74.8% (active)
same,inhibition,[5],46.1% (active)
CN(c1ccccc1)S(=O)(=O)c1ccc(NC(=O)c2nc(S(C)(=O)=O)ncc2Cl)cc1,inhibition,[1],24.2%
same,inhibition,[6],94.3% (active)
same,inhibition,[7],77.3% (active)
O=C1OC(Nc2cc(Br)cc3cccnc23)c2ccccc21 (centres undefined),inhibition,[1],6.18%
same,inhibition,[2],16.4%
same,inhibition,[3],25.9%
same,inhibition,[4],31.6%
same,inhibition,[5],13.6%
O=C(Cc1cc(=O)[nH][nH]1)N/N=C/c1ccccc1[N+](=O)[O-],inhibition,[8],5.98%
CN(C)S(=O)(=O)c1cccc(NC(=S)N/N=C/c2cc(Br)ccc2O)c1,inhibition,[1],16.8%
same,inhibition,[9],55.4% (active)
same,inhibition,[10],59.2% (active)
same,inhibition,[6],-15.5%
same,inhibition,[7],24.2%
C1=C(CCNc2ncnc3c2[nH]c2ccccc23)CCCC1,inhibition,[1],29.3% (active)
same,inhibition,[2],-12%
same,inhibition,[3],36%
same,inhibition,[4],41.4%
same,inhibition,[5],37.5% (active)
O=C1C(Cl)=C(Nc2ccc3cn[nH]c3c2)C(=O)c2ccccc21,inhibition,[1],31.7% (active)
same,inhibition,[6],-24%
same,inhibition,[7],52.9% (active)
COc1cccc2c1C(=O)c1c(O)c3c(c(O)c1C2=O)C[C@](O)(C(C)=O)C[C@H]3O[C@@H]1C[C@@H](N)[C@@H](O)[C@@H](C)O1,inhibition,[1],40.8% (active)
same,inhibition,[2],67% (active)
same,inhibition,[3],104% (active)
same,inhibition,[4],92.5% (active)
same,inhibition,[5],77.3% (active)
same,inhibition,[6],40.6% (active)
same,inhibition,[7],41.1%
Cc1ccc(NC(=O)c2ccc(Nc3c([N+](=O)[O-])cc([N+](=O)[O-])cc3[N+](=O)[O-])cc2)cc1,inhibition,[1],30.6% (active)
same,inhibition,[9],7.5%
same,inhibition,[10],2.96%
same,inhibition,[6],50% (active)
same,inhibition,[7],27.1%
COc1cccc(/C=N/NC(=O)c2cc3c(OC)ccc(OC)c3[nH]2)c1O,inhibition,[1],32.6% (active)
same,inhibition,[11],28.5%
same,inhibition,[12],29.7% (active)
same,inhibition,[6],-23.7%
same,inhibition,[7],28.4%
